# Results taken from PubChem BioAssay.
# A number with no mark means an inactive call. Some of the results follow. The source made the active and inactive calls. Cut-off read from the data, not from the text of the source, unless noted: active = inhibition above about 30%; inactive = the rest.
# Columns and labels:
# [1] = biological target: Toll-like receptor 9 (Homo sapiens) (UniProt Q9NR96); experiment: disruptors of TLR9 binding to MyD88 – cell-based, CHO, BLA complementation, fluorescence, triplicate, confirmation (AID 540250;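 active = mean inhibition across three repeats above about 21% taken from the earlier screen, limit read from the data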;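 note: blue over green emission ratio reports constitutive TLR9 MyD88 association via BLA complementation; 0% = DMSO vehicle wells and 100% = clavulanate BLA inhibitor wells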); conditions: CCF4 FRET ratio, at 4.98 µM, active compounds read high
# [2] = BLA reporter readout interference – cell-based, fluorescence, artefact control for TLR9-MyD88 binding inhibitor project (AID 540251;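 active = mean inhibition above a 50% cutoff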;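 note: counterscreen of TLR9-MyD88 hits on CMV-driven BLA in CHO-K1 cells; 0% = DMSO alone and 100% = clavulanate blocking BLA; higher means less blue over green ratio so more BLA blockade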); conditions: CHO-BLA cells, CCF4 FRET ratio, at 4.98 µM, active compounds read high
# [3] = CHO cell viability loss – luminescence, single concentration, cytotoxicity control for TLR9-MyD88 binding inhibitor project (AID 588336; in the data active = inhibition above about 11%); conditions: TLR9-MyD88 CHO cells cytotoxicity, at 4.98 µM, active compounds read high
# [4] = biological target: Receptor-interacting serine/threonine-protein kinase 2 (Homo sapiens) (UniProt O43353); experiment: inhibitors of RIPK2 association with NOD2 – fluorescence, CHO cells, BLA complementation, triplicate, confirmation (AID 624370;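 active = mean inhibition across replicates above a set limit taken from the earlier primary screen, cut at about 21% in these data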;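 note: 0% = DMSO-only wells and the high end = clavulanate BLA-blocked wells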); conditions: CCF4 FRET, at 4.98 µM, active compounds read high
# [5] = BLA reporter readout interference – cell-based, CHO-K1 CMV-bla, CCF4 FRET, fluorescence, artefact control for NOD2-RIPK2 interaction inhibitor project, confirmation (AID 624371;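 active = mean inhibition above the low-control mean inhibition plus three low-control SD, cut at about 11% in these data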;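 note: 0% = DMSO only wells and 100% = clavulanate high control wells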); conditions: CCF4 FRET ratio, counterscreen, at 4.98 µM, active compounds read high
# [6] = biological target: Serine protease HTRA1 (Homo sapiens) (UniProt Q92743); experiment: confirming inhibition of human HTRA1 – biochemical, fluorescence polarization, confirmation (AID 540248;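 active = mean inhibition over three repeats above a set limit taken from the earlier primary screen, cut at about 37% in these data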;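 note: 0% = HTRA1 with DMSO and 100% = wells lacking HTRA1; inhibitors block probe binding so polarization drops and inhibition rises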); conditions: recombinant HTRA1, FP-rhodamine activity-based probe, at 5.96 µM, active compounds read high
# [7] = BSA probe fluorescence interference – biochemical, TAMRA-labeled BSA, counter-screen for TCR-CD3 interaction inhibitor project (AID 652035; in the data active = inhibition above about 23%;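 note: 0% = buffer low control and 100% = reference high control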); conditions: TAMRA-labeled BSA probe fluorescence counterscreen; at 9.4 µM; active compounds read high
# [8] = system: T-cell receptor (TCR)-CD3 interaction, human; experiment: blockers of TCR binding to CD3 – biochemical, fluorescence, TAMRA-labeled TCR probe, confirmation (AID 652036; in the data active = inhibition above about 19%); conditions: TAMRA-labeled TCR probe fluorescence binding assay; at 9.4 µM; active compounds read high
# [9] = biological target: Nuclear receptor coactivator 3 (Homo sapiens) (UniProt Q9Y6Q9); experiment: NCOA3 GAL4-fusion reporter inhibition – cell-based, luminescence, quadruplicate, confirmation (AID 588792;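 active = mean inhibition over 43.08%, the solvent-only control mean plus 3 SD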;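 note: 0% = DMSO treated cells and 100% = gossypol at 36 µM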); conditions: HEK293 GAL4-SRC3 luciferase reporter, at 3.6 µM, active compounds read high
# [10] = system: transactivating tegument protein VP16 (Human herpesvirus 1), Gal4-VP16 luciferase reporter; experiment: repression of VP16-driven luciferase reporter – cell-based, luminescence, high throughput, counter-screen for SRC3 inhibitor project (AID 588794); conditions: mammalian cells, at 3.6 µM, active compounds read high
# Sequence of Nuclear receptor coactivator 3 (Homo sapiens) (Q9Y6Q9 whole entry, looked up, the tested form may be a part): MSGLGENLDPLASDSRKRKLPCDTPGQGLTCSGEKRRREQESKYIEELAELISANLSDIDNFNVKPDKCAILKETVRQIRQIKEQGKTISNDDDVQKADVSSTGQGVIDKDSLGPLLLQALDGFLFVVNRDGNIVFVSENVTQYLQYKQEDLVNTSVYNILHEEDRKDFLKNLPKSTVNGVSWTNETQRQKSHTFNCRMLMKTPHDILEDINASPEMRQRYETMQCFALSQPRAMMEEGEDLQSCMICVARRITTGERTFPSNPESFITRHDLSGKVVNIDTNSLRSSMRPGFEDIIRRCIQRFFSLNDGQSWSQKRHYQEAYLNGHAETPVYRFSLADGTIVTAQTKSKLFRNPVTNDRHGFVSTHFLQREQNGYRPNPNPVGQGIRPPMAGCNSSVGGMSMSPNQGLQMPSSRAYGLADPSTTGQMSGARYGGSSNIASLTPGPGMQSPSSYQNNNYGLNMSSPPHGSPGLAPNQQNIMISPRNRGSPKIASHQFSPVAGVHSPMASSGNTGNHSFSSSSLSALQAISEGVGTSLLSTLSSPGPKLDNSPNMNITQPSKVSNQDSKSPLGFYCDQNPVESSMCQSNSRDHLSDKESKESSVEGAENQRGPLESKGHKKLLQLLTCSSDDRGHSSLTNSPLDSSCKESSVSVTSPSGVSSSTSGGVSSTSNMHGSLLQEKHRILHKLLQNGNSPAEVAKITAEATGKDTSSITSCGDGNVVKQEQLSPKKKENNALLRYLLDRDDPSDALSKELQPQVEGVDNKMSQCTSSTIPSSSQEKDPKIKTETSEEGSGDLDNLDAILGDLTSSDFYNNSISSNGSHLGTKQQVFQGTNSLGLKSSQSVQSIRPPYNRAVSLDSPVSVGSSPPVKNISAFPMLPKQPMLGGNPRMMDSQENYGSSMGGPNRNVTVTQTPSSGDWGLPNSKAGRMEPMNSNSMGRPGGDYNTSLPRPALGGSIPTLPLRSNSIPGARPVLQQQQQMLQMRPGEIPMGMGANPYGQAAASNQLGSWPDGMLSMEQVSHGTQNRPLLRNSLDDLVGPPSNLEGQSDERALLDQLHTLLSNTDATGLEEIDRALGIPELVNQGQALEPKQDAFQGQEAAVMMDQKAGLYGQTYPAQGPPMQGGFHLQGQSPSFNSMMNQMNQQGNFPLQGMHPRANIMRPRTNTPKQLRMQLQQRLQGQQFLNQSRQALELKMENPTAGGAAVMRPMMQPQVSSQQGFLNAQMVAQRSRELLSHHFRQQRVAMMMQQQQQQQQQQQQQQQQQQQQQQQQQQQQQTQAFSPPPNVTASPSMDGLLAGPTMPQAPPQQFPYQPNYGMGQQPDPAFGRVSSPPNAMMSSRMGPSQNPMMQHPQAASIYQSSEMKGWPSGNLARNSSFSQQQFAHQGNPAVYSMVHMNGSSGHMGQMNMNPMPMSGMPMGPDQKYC
# Sequence of Toll-like receptor 9 (Homo sapiens) (Q9NR96 whole entry, looked up): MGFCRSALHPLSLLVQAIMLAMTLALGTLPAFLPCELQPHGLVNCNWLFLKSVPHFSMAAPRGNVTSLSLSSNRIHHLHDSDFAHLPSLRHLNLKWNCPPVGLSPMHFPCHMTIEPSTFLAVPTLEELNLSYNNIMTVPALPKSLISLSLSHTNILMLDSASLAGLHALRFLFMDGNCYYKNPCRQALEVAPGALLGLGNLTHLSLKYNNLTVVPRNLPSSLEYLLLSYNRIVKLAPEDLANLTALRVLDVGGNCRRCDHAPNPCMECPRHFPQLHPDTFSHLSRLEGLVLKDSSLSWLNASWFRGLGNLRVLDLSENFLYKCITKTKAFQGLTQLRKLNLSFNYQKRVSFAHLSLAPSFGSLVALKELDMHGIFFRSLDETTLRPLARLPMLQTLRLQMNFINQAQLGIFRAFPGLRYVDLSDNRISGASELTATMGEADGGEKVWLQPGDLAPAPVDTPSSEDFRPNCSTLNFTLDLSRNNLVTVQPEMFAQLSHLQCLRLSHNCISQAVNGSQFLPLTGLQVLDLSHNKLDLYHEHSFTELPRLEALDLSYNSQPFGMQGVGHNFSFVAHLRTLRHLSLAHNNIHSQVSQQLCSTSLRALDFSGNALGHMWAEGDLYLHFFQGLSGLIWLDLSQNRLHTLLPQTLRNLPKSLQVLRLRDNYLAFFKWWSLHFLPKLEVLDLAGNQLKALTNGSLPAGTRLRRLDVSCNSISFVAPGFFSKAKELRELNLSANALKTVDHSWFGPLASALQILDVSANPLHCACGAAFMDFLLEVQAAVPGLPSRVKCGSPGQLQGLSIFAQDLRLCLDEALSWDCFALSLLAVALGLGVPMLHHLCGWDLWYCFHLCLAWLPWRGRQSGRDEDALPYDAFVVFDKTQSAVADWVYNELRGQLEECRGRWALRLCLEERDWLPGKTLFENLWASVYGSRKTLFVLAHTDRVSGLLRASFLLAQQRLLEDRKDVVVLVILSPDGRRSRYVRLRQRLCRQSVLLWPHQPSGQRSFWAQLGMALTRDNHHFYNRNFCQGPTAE
# Sequence of Receptor-interacting serine/threonine-protein kinase 2 (Homo sapiens) (O43353 whole entry, looked up): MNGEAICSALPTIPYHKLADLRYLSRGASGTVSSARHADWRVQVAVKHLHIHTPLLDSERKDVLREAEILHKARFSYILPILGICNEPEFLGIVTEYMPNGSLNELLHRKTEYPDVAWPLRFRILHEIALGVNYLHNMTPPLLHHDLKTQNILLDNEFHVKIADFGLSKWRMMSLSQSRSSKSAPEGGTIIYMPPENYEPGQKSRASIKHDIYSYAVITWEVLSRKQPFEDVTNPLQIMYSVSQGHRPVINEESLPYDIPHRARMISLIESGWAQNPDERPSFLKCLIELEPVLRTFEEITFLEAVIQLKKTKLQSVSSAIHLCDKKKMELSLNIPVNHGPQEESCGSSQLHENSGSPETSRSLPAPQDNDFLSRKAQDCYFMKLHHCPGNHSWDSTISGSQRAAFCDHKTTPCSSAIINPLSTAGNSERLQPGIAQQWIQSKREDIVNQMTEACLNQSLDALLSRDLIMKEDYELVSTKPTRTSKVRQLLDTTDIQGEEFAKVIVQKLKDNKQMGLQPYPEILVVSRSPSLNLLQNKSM
smiles,measurement,setting,value
Oc1ccc2ccc3cccc[n+]3c2c1,inhibition,[1],11.3%
same,inhibition,[2],11.8%
same,inhibition,[3],5.09%
same,inhibition,[4],36.5% (active)
same,inhibition,[5],32.6% (active)
NC(=O)NC(=O)C(OC(=O)CCNS(=O)(=O)c1ccccc1)c1ccccc1 (stereo unspecified),inhibition,[6],23.1%
NS(=O)(=O)c1ccc(NC(=O)COC(=O)c2c3c(nc4ccccc24)/C(=C\c2ccc4c(c2)OCO4)CCC3)cc1,inhibition,[1],17.9%
same,inhibition,[2],22.2%
same,inhibition,[3],0.35%
same,inhibition,[7],5.98%
same,inhibition,[8],15.7%
COC(=O)c1ccc(S(=O)(=O)NCc2ccc(S(N)(=O)=O)cc2)o1,inhibition,[9],-5.84%
same,inhibition,[10],-6.55%
C=CCN1CN(S(=O)(=O)c2cccs2)c2nc3ccccc3nc21,inhibition,[9],-9.88%
same,inhibition,[10],7.9%
CCCCCCCOC(=O)C[N+](C)(C)CCOC1CC2CCC1(C)C2(C)C (stereo unspecified),inhibition,[9],-17.6%
same,inhibition,[10],9.62%
COc1ccc(CN(C)C(=O)c2cccc(NC(=O)CC3SC(N4CCCCC4)=NC3=O)c2)c(OC)c1 (stereo unspecified),inhibition,[9],26.9%
same,inhibition,[10],30.3% (active)
Cc1ccc(S(=O)(=O)Nc2ccc3c(c2)OCCO3)cc1C,inhibition,[9],24.1%
same,inhibition,[10],-2.28%
COc1ccc(C)cc1NC(=O)c1nnn(Cc2cccc(F)c2)c1N,inhibition,[9],22.3%
same,inhibition,[10],26.1%
COc1cccc(C(=O)Oc2c(Br)cc(Br)cc2/C=N/NC(=O)c2cc(C)[nH]n2)c1,inhibition,[9],18.3%
same,inhibition,[10],18.3%
COc1ccc(CCN2C(=O)C(Oc3ccccc3C)C2c2ccc3c(c2)OCO3)cc1 (stereo unspecified),inhibition,[9],2.45%
same,inhibition,[10],8.58%
COn1c(C)c(C(C)=O)c2c3nonc3ccc21,inhibition,[9],22.5%
same,inhibition,[10],33.5% (active)
COc1cc(/C=C2\SC(=S)N(CCC(=O)NC3CCCC3)C2=O)cc(OC)c1OC,inhibition,[9],-4.46%
same,inhibition,[10],9.3%
CCOC(=O)N1CCC(NC(=O)C2CCCN(Cc3nc(-c4ccc(CC)cc4)oc3C)C2)CC1 (stereo unspecified),inhibition,[9],18.7%
same,inhibition,[10],33.9% (active)
CCCCc1nc2ccccc2c(N)c1CCC (tested in a mixture with another compound),inhibition,[9],8.62%
same,inhibition,[10],9.99%
COc1ccccc1OCC(=O)NNC(=O)C1CCN(c2ncnc3sc(C)c(C)c23)CC1,inhibition,[9],3.67%
same,inhibition,[10],0.76%
COc1ccc([N+](=O)[O-])cc1NC(=O)Nc1cccc(Cl)c1,inhibition,[9],19.4%
same,inhibition,[10],15.4%
O=C(CNc1cccc([N+](=O)[O-])c1)N/N=C/c1ccc([N+](=O)[O-])o1,inhibition,[9],32.3%
same,inhibition,[10],14.3%
CCCCCn1c(=O)[nH]c2cc(C(=O)N3CCN(c4ccc(C(C)=O)cc4)CC3)ccc2c1=O,inhibition,[9],0.25%
same,inhibition,[10],21.7%
COc1ccc(-c2cc(C(=O)N(C)Cc3ccc(OC)c(OC)c3OC)c3ccccc3n2)cc1OC,inhibition,[9],8.88%
same,inhibition,[10],6.51%
CN1CCCC(n2nc(Cc3ccc(Cl)cc3)c3ccccc3c2=O)CC1 (stereo unspecified),inhibition,[9],10.3%
same,inhibition,[10],2.25%
COc1ccc(/C(C)=N/NC(=O)c2cccc(S(=O)(=O)N3CCCC3)c2)c(O)c1,inhibition,[9],67.9% (active)
same,inhibition,[10],63.5% (active)
Cc1ccsc1/C=N/NC(=O)CNC(=O)c1ccccc1,inhibition,[9],-11.5%
same,inhibition,[10],-7.26%
